PubChem BioAssay (NCATS)
Values without a mark were called inactive. Records with an inconclusive call do not appear. Activity calls are given as the source filed them. Unless noted, calls follow the shape of the dose curve; as a rule, active = well fitted curve in either direction with a large enough effect (not every such curve was filed as active); inconclusive = small, poorly fitted or top-dose-only effect, or another doubt; inactive = flat fitted curve, though single readings scatter.

Tests used:
[1] = target: Lysosomal acid glucosylceramidase (Homo sapiens) (UniProt P04062); test: Glucocerebrosidase-p2 (AID 348; in the data active = potency below about 10 µM; also: potency is read from the fitted curve at half-maximal effect); settings: purified GBA, blue fluorogenic substrate, 40 min
Chain of Lysosomal acid glucosylceramidase (Homo sapiens) (P04062 whole entry, looked up): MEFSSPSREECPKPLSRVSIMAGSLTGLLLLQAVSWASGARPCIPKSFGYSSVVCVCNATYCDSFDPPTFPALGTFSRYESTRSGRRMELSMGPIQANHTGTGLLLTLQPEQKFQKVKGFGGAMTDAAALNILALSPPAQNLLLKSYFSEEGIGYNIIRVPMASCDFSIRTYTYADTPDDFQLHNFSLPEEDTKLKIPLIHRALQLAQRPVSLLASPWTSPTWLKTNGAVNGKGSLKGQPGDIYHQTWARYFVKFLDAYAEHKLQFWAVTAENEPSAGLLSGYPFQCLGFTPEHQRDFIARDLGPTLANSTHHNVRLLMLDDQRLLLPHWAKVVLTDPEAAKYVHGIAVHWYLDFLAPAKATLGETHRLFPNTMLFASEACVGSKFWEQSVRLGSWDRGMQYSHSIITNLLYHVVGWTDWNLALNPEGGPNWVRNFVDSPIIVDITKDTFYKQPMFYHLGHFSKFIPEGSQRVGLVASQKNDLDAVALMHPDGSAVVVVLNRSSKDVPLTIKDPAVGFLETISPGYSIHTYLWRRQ
Method in brief: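 Compounds titrated from 0.6 nM upwards against 0.2 nM enzyme in pH 5.9 citric acid/KH2PO4, taurocholate, tween-20; blue fluorogenic substrate 80 uM, 40 min room temperature, stopped and read Ex 365/Em 440 for AC50.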

[2] = target: Cytochrome P450 1A2 (Homo sapiens) (UniProt P05177); test: p450-cyp1a2 (AID 410; calls by dose curve; also: potency is read from the fitted curve at half-maximal effect;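 as to activity change, negative = inhibition: -100% = full effect of reference inhibitor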); settings: recombinant CYP1A2, luciferin-ME demethylation, luminescence; series mostly up to 11.4 µM
Chain of Cytochrome P450 1A2 (Homo sapiens) (P05177 whole entry, looked up): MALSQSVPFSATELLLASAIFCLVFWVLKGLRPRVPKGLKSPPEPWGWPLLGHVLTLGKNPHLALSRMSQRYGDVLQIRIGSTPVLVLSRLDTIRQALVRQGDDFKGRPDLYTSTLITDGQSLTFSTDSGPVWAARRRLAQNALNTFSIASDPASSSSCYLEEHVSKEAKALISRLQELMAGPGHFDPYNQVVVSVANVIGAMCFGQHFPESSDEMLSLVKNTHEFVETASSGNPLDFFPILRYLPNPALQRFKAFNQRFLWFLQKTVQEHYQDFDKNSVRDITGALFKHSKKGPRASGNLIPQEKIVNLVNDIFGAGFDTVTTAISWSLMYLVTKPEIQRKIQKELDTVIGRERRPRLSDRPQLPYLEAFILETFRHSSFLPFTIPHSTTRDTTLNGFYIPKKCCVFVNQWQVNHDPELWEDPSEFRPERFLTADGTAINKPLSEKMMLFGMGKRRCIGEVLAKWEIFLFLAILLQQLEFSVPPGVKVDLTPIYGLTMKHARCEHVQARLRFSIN
Method in brief: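 Luminescent readout of luciferin formed from Luciferin-ME by human CYP1A2; data normalized against complete inhibition by 57 uM furafylline. Enzyme 20nM, substrate 100uM at Km, 100mM KPO4 buffer, 60 min reaction at room temperature.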

[3] = NFAT Signaling Pathway (AID 444); settings: Jurkat NFAT-bla M1, carbachol, beta-lactamase ratio, 5 h; at 7.69 µM (top of the series) unless noted;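 also: carbachol stimulus at about its EC50 of 1 µM final; % is scaled to controls: 0 for no effect and ±100 for the full control effect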
Method in brief: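 Read-out: CCF4 FRET ratio (460 nm/530 nm) after 1 h RT dye loading, used for %activity and AC50 from titration series. Cells: Jurkat NFAT-β-lactamase/M1 line, treated with compound plus 1 uM carbachol for 5 h, 37 °C.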

[4] = Stat Signaling Pathway (AID 446); settings: ME-180 SIE beta-lactamase reporter, IL-6 stimulated, 5 h; at 7.69 µM (top of the series) unless noted;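 also: ME-180 cervical cancer cells given 40 pM IL-6 alongside compound; SIE-controlled beta-lactamase reporter measured as 460/530 nm FRET emission ratio; % is scaled to controls: 0 for no effect and ±100 for the full control effect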
Method in brief: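 Reporter line: ME-180 cervical carcinoma, SIE-beta-lactamase. Treatment: compound with 40 pM IL-6, 5 hrs, 37 C, in low-serum OPTI-MEM with 10 mM HEPES pH 7.3. Detection: 460/530 nm fluorescence.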

[5] = target: Glucocorticoid receptor (Homo sapiens) (UniProt P04150); test: GR-GFP Redistribution (AID 450;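 active = compounds whose dose series gives a full or clear partial fitted curve of increased nuclear translocation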; also: potency is read from the fitted curve at half-maximal effect); settings: U2OS GR-GFP nuclear translocation, laser cytometry, 2 h
Chain of Glucocorticoid receptor (Homo sapiens) (P04150 whole entry, looked up, the tested form may be a part): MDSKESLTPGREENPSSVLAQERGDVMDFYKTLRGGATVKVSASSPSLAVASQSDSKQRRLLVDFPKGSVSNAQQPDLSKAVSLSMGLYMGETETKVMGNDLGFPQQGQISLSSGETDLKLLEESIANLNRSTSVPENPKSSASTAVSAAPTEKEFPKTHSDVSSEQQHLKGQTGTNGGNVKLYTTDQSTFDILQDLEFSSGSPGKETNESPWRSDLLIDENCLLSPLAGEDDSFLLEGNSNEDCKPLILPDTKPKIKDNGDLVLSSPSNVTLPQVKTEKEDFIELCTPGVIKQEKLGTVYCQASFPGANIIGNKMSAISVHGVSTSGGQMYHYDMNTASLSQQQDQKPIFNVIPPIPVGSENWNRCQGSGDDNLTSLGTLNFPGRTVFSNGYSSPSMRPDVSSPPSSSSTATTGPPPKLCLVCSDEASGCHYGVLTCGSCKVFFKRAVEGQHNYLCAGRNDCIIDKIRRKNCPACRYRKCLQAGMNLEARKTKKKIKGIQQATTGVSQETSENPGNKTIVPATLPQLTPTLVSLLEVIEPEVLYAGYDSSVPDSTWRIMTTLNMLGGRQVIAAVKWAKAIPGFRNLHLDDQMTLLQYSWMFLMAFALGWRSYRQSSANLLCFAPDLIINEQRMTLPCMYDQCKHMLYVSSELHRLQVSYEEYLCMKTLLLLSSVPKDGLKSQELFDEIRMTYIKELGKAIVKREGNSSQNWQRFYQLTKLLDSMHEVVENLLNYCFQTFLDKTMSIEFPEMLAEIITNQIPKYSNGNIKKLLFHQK

[6] = target: Glucocorticoid receptor (Homo sapiens) (UniProt P04150); test: GR-EFC Redistribution (AID 451; calls by dose curve; also: potency is read from the fitted curve at half-maximal effect); settings: CHO-K1 GR-EFC translocation, beta-gal luminescence, 2 h
Method in brief: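 Translocation of GR-ED fusion to nuclear EA restores b-gal, read by luminescence after 1 h room-temperature detection. Engineered CHO-K1 biosensor cells, 1,000/well, exposed 2 h at 37 C to titrations up to 46 uM final.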

[7] = target: Mitogen-activated protein kinase 10 (Mus musculus) (UniProt Q61831); test: JNK3 AlphaScreen Assay (AID 530); settings: JNK3 lysate, c-Jun phosphorylation; series mostly up to 11.4 µM;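 also: kinase came from lysate of stimulated human HepG2 cells; signal reports phosphorylation of biotinylated GST-cJun 1-79 at Ser73 with 10 µM ATP; % is scaled to controls: 0 for no effect and ±100 for the full control effect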
Method in brief: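 Compound titrations were preincubated 15 minutes at room temperature with substrate, antibody and pre-activated JNK3-containing HepG2 lysate. Reactions were started with 10 uM ATP and stopped with EDTA-containing bead buffer for AlphaScreen detection.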

[8] = target: 3',5'-cyclic-AMP phosphodiesterase 4B (Homo sapiens) (UniProt Q07343); test: qHTS Assay for Inhibitors of PDE-IV (AID 607; active = well fitted activation curve with a large enough effect in the main read-out, with a control signal flat, not every such curve was filed as active; also: % of control where 0% means no effect); settings: HEK293 ACTOne CNG channel cells, membrane potential fluorescence; series mostly up to 22.9 µM
Chain of 3',5'-cyclic-AMP phosphodiesterase 4B (Homo sapiens) (Q07343 whole entry, looked up): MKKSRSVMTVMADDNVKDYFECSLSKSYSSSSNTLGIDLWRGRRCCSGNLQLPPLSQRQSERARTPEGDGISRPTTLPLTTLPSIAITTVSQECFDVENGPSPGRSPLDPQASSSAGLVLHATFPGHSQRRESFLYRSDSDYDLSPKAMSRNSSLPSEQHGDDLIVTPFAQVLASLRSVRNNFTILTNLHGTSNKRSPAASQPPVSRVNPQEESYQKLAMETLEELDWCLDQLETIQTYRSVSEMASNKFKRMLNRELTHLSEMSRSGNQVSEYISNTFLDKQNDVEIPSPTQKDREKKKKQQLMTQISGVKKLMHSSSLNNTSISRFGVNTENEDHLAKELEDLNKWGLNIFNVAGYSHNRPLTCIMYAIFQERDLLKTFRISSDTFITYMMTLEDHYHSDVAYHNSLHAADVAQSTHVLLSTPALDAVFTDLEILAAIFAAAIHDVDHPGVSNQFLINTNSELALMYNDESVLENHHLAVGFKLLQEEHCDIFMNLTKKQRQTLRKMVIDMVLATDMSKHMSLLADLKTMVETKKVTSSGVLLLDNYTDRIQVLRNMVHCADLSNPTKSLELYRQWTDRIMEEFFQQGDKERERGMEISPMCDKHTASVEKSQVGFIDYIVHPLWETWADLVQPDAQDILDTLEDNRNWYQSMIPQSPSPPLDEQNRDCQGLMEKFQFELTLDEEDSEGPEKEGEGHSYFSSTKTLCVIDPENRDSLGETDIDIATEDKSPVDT
Method in brief: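 Cell-based read-out of cAMP via a modified cyclic nucleotide-gated channel and membrane potential dye (535/590 nm) in HEK293 cells expressing PDE4 endogenously. Compounds tested up to 22.9 uM final; 100 uM RO 20-1724 reference.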

[9] = qHTS Assay for Identification of Small Molecule Agonists for Hypoxia Response Element Signaling Pathway (AID 914; active = well fitted activation curve with a large enough effect in the signal ratio, with a control signal flat, not every such curve was filed as active; the % refers to the signal ratio; also: % of control where 0% means no effect); settings: ME-180 (cervical carcinoma) HRE-bla reporter, beta-lactamase ratio, CoCl2, 17 h; activation: hits give high values
Method in brief: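 Positive modulation of EC50 CoCl2-induced hypoxia response element signaling is measured in ME-180 cells with a beta-lactamase reporter. Compounds are titrated, incubation runs 17 hours, and %Activity derives from the blue/green ratio.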

[10] = target: Cytochrome P450 3A4 (Homo sapiens) (UniProt P08684); test: qHTS Assay for Activators of Cytochrome P450 3A4 (AID 885; active = well fitted curve in the direction sought with a large enough effect; an effect the other way counts as inactive or inconclusive; also: nearly all actives have a fitted effect of over 65% in size); settings: recombinant CYP3A4, Luciferin-PPXE luminescence, 60 min; series mostly up to 11.4 µM
Chain of Cytochrome P450 3A4 (Homo sapiens) (P08684 whole entry, looked up): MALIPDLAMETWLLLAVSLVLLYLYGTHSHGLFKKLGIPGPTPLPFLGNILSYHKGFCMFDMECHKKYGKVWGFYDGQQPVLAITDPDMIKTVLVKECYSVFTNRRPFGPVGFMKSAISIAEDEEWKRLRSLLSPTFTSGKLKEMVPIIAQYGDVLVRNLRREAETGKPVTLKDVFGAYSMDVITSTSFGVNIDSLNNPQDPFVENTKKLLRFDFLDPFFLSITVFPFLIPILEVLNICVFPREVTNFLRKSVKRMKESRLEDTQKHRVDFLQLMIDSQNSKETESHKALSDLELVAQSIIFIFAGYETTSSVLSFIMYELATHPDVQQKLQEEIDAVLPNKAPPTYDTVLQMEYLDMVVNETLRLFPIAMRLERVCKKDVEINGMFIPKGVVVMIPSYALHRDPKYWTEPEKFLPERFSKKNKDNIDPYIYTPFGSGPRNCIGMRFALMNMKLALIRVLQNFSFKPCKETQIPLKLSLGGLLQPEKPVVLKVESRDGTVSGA
Method in brief: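 Signal was normalized against complete inhibition by 57 uM ketoconazole. The reaction used 20nM CYP3A4 with 25uM Luciferin-PPXE, 10-min compound preincubation and a 60-min NADPH-supported step at RT.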

[11] = target: Cytochrome P450 2C9 (Homo sapiens) (UniProt P11712); test: qHTS Assay for Inhibitors and Substrates of Cytochrome P450 2C9 (AID 883; active = well fitted curve in the direction sought with a large enough effect; an effect the other way counts as inactive or inconclusive; also: nearly all actives have a fitted effect of over 60% in size; also: potency is read from the fitted curve at half-maximal effect; as to activity change, negative = inhibition: % is scaled to controls: 0 for no effect and ±100 for the full control effect); settings: recombinant CYP2C9, luciferin-H luminescence, 60 min; series mostly up to 11.4 µM
Chain of Cytochrome P450 2C9 (Homo sapiens) (P11712 whole entry, looked up): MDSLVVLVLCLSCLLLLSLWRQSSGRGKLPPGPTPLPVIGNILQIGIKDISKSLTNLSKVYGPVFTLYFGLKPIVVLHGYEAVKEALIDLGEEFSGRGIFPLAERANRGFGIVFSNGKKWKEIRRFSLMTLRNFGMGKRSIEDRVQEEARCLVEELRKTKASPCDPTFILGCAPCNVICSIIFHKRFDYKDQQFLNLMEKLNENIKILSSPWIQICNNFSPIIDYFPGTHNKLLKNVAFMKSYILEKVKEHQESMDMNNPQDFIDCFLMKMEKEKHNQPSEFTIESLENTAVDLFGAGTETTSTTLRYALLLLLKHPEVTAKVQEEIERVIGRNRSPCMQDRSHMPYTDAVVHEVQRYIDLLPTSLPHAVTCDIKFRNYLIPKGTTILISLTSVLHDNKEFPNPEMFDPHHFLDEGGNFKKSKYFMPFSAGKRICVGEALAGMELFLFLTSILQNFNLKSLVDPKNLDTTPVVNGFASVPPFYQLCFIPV
Method in brief: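 Turnover of Luciferin-H (100uM, KM) by 10nM human CYP2C9 was measured over 60 min at 37C with NADPH regeneration; inhibitors and some substrates reduce luminescence. Data normalized to sulphaphenazole 57uM.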

[12] = target: Cytochrome P450 2D6 (Homo sapiens) (UniProt P10635); test: qHTS Assay for Inhibitors and Substrates of Cytochrome P450 2D6 (AID 891; active = well fitted curve in the direction sought with a large enough effect; an effect the other way counts as inactive or inconclusive; also: nearly all actives have a fitted effect of over 60% in size; also: potency is read from the fitted curve at half-maximal effect); settings: recombinant CYP2D6, luciferin-ME EGE luminescence; series mostly up to 11.4 µM
Chain of Cytochrome P450 2D6 (Homo sapiens) (P10635 whole entry, looked up): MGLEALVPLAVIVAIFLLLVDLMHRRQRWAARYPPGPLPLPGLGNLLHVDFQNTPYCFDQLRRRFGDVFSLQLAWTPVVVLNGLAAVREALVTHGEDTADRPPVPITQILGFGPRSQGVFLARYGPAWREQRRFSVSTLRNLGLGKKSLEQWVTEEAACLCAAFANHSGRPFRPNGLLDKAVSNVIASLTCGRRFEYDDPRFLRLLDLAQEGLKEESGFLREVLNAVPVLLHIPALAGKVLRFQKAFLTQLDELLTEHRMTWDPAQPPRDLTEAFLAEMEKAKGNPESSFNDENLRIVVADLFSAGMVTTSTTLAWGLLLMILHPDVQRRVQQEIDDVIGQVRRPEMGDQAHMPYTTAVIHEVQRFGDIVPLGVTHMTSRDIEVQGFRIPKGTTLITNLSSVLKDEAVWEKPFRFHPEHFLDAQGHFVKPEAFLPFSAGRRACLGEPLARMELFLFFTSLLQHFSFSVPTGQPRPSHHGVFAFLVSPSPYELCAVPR
Method in brief: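 Human CYP2D6 (5 nM) with 30 uM Luciferin-ME EGE (at Km) in 100 mM KPO4, compound preincubated 10 min, then NADPH regeneration system for 60 min at room temperature. Luciferin read by luminescence; normalized to 1.43 uM quinidine.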

[13] = target: Cytochrome P450 2C19 (Homo sapiens) (UniProt P33261); test: qHTS Assay for Inhibitors and Substrates of Cytochrome P450 2C19 (AID 899; active = well fitted curve in the direction sought with a large enough effect; an effect the other way counts as inactive or inconclusive; also: nearly all actives have a fitted effect of over 60% in size; also: potency is read from the fitted curve at half-maximal effect); settings: recombinant CYP2C19, luciferin-H EGE luminescence; series mostly up to 11.4 µM
Chain of Cytochrome P450 2C19 (Homo sapiens) (P33261 whole entry, looked up): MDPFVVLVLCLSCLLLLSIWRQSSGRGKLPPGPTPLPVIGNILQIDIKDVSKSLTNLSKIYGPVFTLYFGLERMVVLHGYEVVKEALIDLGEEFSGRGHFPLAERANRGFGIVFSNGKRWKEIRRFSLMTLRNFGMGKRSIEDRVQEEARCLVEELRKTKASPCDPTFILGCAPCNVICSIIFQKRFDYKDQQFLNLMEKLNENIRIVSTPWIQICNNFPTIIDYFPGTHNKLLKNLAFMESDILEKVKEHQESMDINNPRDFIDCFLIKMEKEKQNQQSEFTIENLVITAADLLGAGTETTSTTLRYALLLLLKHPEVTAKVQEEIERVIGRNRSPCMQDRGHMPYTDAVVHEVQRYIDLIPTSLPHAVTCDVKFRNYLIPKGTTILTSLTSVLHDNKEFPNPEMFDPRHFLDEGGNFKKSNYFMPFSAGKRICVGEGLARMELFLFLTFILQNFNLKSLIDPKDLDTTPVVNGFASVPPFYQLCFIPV
Method in brief: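 Reactions contain 5nM enzyme, 10uM Luciferin-H EGE (KM) and 50mM KPO4; compound preincubates 10 min at 37C, NADPH regeneration starts turnover for 60 min. Luminescence after detection reagent gives activity.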

Structure (SMILES)	Potency [1]	Potency [2]	activity change, negative = inhibition [3]	activity, negative = inhibition [4]	Potency [5]	Potency [6]	Potency [7]	Potency [8]	activation [9]	Potency [10]	Potency [11]	Potency [12]	Potency [13]	activity change, negative = inhibition [2]
Cc1c(S(=O)(=O)O)ccc(N=Nc2c(O)c(C(=O)O)cc3ccccc23)c1Cl	> 11.4 µM	5.01 µM (active)	-10.7%	-10.2%	> 46 µM	> 9.22 µM	inactive	inactive	-17.8%	–	–	–	–	–
O=C1Oc2ccccc2C(=O)/C1=C\N1C(=O)N/C(=C\c2ccccc2O)C1=O	> 11.4 µM	0.316 µM (active)	-7.15%	-25.4%	> 46 µM	> 9.22 µM	inactive	inactive	–	inactive	–	–	–	–
COc1cccc(Nc2ncc3ncc(=O)n(C4CC4)c3n2)c1	> 11.4 µM	0.631 µM (active)	-22.2%	-24.1%	> 9.22 µM	> 46 µM	inactive	inactive	–	inactive	–	–	–	–
Cc1cc(Cl)nc(NC(=O)CSc2ccc(Cl)cc2)n1	> 11.4 µM	5.01 µM (active)	16.8%	11%	> 46 µM	> 9.22 µM	inactive	inactive	–	–	–	–	–	–
CC(CCC(=O)O)(c1ccc(O)cc1)c1ccc(O)cc1	> 11.4 µM	inactive	6.62%	-4.62%	> 46 µM	> 9.22 µM	inactive	inactive	–	inactive	inactive	inactive	inactive	–
OC[C@@H]1O[C@@H](N2CCN([C@@H]3O[C@@H](CO)[C@@H](O)[C@H](O)[C@H]3O)CC2)[C@@H](O)[C@H](O)[C@H]1O	> 11.4 µM	–	-2.18%	-5.46%	> 46 µM	> 9.22 µM	inactive	inactive	–	–	–	–	–	-9.7% [at 2.29 µM]
O=C1c2ccccc2C(O)(O)[C@@]1(O)[C@]1(O)C(=O)c2ccccc2C1(O)O	> 11.4 µM	–	-0.902%	–	> 46 µM	> 9.22 µM	inactive	inactive	–	–	inactive	–	inactive	-7.5% [at 2.29 µM]
NCCSCCC(=O)O	> 11.4 µM	inactive	11.4%	0.279%	> 46 µM	> 9.22 µM	inactive	inactive	–	–	–	–	–	–
ClC(=Nc1cccc2ccccc12)N(c1ccccc1)c1ccccc1	> 11.4 µM	1 µM (active)	-2.09%	–	> 46 µM	> 9.22 µM	inactive	inactive	–	inactive	3.16 µM (active)	–	2.51 µM (active)	–
COc1ccc2c(c1)N(CC[C@H]1CCCCN1C)c1ccccc1S2	> 11.4 µM	1.26 µM (active)	-80.4% (active)	-6.74%	> 46 µM	> 9.22 µM	inactive	inactive	–	–	–	0.0501 µM (active)	–	–
C[C@]12CC[C@H]3c4ccc(O)cc4CC[C@@H]3[C@H]1CC[C@@H]2OC(=O)CCc1ccccc1	> 11.4 µM	–	-14.3%	-1.42%	> 46 µM	> 9.22 µM	inactive	inactive	–	–	–	–	–	-13.8% [at 2.29 µM]
C[N+](C)([O-])CCC=C1c2ccccc2CCc2ccccc21	> 11.4 µM	0.794 µM (active)	–	10.1%	> 46 µM	> 9.22 µM	inactive	inactive	–	–	–	–	0.398 µM (active)	–
Nc1nc(Sc2ccc([N+](=O)[O-])c3nonc23)c2[nH]cnc2n1	> 11.4 µM	–	–	-12.4%	> 46 µM	> 9.22 µM	inactive	inactive	–	–	3.16 µM (active)	–	1.58 µM (active)	-26.1% [at 2.29 µM]
O=C1/C(=C/c2ccccc2)[C@@H](NC2CCCCC2)c2ccccc21	> 11.4 µM	1 µM (active)	–	–	–	> 9.22 µM	inactive	inactive	–	inactive	3.98 µM (active)	–	1.26 µM (active)	–
Oc1c(C(O)(c2ccccc2)c2ccc3ccccc3c2O)ccc2ccccc12	> 11.4 µM	1 µM (active)	–	-10.4%	> 46 µM	> 9.22 µM	–	inactive	–	–	0.794 µM (active)	–	0.794 µM (active)	–
